The whole screen tested about 5,500 compounds, of which about 2,000 (36%) were called active. Roughly 18% stayed inconclusive and do not appear here. Cut-off read from the data, not from the text of the source: active = normalized growth mostly below about 0.91 (no sharp cut-off); inconclusive = no clear call, values can overlap the other calls; inactive = mostly above about 0.92. The list shows a part of the results.
Assay: chemical genetic growth profiling, strain panel (AID 1159580);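 note: tested at 20 µM; growth read once vehicle control cultures reached saturation at 30 °C; 1 = growth at the plate median or of vehicle wells; lower values mean less growth of the strain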
Conditions: growth OD

Measured: normalized growth

O=[N+]([O-])O[C@H]1CO[C@H]2[C@@H]1OC[C@H]2O[N+](=O)[O-]
active: S. cerevisiae deletion strains, locus YOR231W, strain MKK1, stronger effect = lower value 0.837
inactive: S. cerevisiae deletion strains, locus YJR043C, strain POL32, stronger effect = lower value 1.02 | S. cerevisiae deletion strains, locus YJR066W, strain TOR1, stronger effect = lower value 0.946 | S. cerevisiae deletion strains, locus YKL009W, strain mrt4, stronger effect = lower value 1.03 | S. cerevisiae deletion strains, locus YKL068W, stronger effect = lower value 1.01 | S. cerevisiae deletion strains, locus YKL085W, strain MDH1 (second series), stronger effect = lower value 1.01 | S. cerevisiae deletion strains, locus YKL085W, strain MDH1, stronger effect = lower value 1.01 | S. cerevisiae deletion strains, locus YKL160W, strain elf1, stronger effect = lower value 0.98 | S. cerevisiae deletion strains, locus YKL190W, strain CNB1, stronger effect = lower value 1.02 | S. cerevisiae deletion strains, locus YKR001C, strain vps1, stronger effect = lower value 1.02 | S. cerevisiae deletion strains, locus YKR026C, strain gcn3, stronger effect = lower value 0.993 | S. cerevisiae deletion strains, locus YKR091W, strain srl3, stronger effect = lower value 0.993 | S. cerevisiae deletion strains, locus YLL001W, strain dnm1, stronger effect = lower value 0.971 | S. cerevisiae deletion strains, locus YLL026W, stronger effect = lower value 1 | S. cerevisiae deletion strains, locus YLL041C, strain sdh2, stronger effect = lower value 0.998 | S. cerevisiae deletion strains, locus YLR027C, strain aat2, stronger effect = lower value 1.01 | S. cerevisiae deletion strains, locus YLR039C, strain RIC1, stronger effect = lower value 1.05 | S. cerevisiae deletion strains, locus YLR058C, strain SHM2, stronger effect = lower value 1.01 | S. cerevisiae deletion strains, locus YLR102C, strain apc9, stronger effect = lower value 1.01 | S. cerevisiae deletion strains, locus YLR113W, strain HOG1, stronger effect = lower value 0.926 | S. cerevisiae deletion strains, locus YLR221C, strain rsa3, stronger effect = lower value 0.995 | S. cerevisiae deletion strains, locus YLR258W, strain gsy2, stronger effect = lower value 0.995 | S. cerevisiae deletion strains, locus YLR262C, strain YPT6 (second series), stronger effect = lower value 1 | S. cerevisiae deletion strains, locus YLR262C, strain YPT6, stronger effect = lower value 1.02 | S. cerevisiae deletion strains, locus YLR268W, strain sec22, stronger effect = lower value 1.04 | S. cerevisiae deletion strains, locus YLR320W, strain mms22, stronger effect = lower value 0.979 | S. cerevisiae deletion strains, locus YLR330W, strain CHS5, stronger effect = lower value 1.01 | S. cerevisiae deletion strains, locus YLR342W, strain FKS1 (second series), stronger effect = lower value 1.04 | S. cerevisiae deletion strains, locus YLR342W, strain FKS1, stronger effect = lower value 0.995 | S. cerevisiae deletion strains, locus YLR357W, strain rsc2, stronger effect = lower value 0.983 | S. cerevisiae deletion strains, locus YLR370C, strain arc18, stronger effect = lower value 0.992 | S. cerevisiae deletion strains, locus YLR371W, strain rom2, stronger effect = lower value 1 | S. cerevisiae deletion strains, locus YLR384C, strain iki3, stronger effect = lower value 0.981 | S. cerevisiae deletion strains, locus YLR418C, strain cdc73, stronger effect = lower value 1.09 | S. cerevisiae deletion strains, locus YML016C, strain PPZ1, stronger effect = lower value 1.01 | S. cerevisiae deletion strains, locus YML032C, strain rad52, stronger effect = lower value 1.03 | S. cerevisiae deletion strains, locus YML120C, strain ndi1, stronger effect = lower value 0.966 | S. cerevisiae deletion strains, locus YML124C, strain tub3, stronger effect = lower value 1.02 | S. cerevisiae deletion strains, locus YMR058W, strain fet3, stronger effect = lower value 1 | S. cerevisiae deletion strains, locus YMR078C, strain ctf18, stronger effect = lower value 1.02 | S. cerevisiae deletion strains, locus YMR125W, strain sto1, stronger effect = lower value 0.996 | S. cerevisiae deletion strains, locus YMR129W, stronger effect = lower value 0.988 | S. cerevisiae deletion strains, locus YMR205C, strain PFK2, stronger effect = lower value 0.963 | S. cerevisiae deletion strains, locus YMR223W, strain ubp8, stronger effect = lower value 1.05 | S. cerevisiae deletion strains, locus YMR231W, strain pep5, stronger effect = lower value 1 | S. cerevisiae deletion strains, locus YMR307W, strain GAS1, stronger effect = lower value 1.05 | S. cerevisiae deletion strains, locus YNL067W, strain RPL9B, stronger effect = lower value 1.01 | S. cerevisiae deletion strains, locus YNL071W, strain lat1, stronger effect = lower value 0.996 | S. cerevisiae deletion strains, locus YNL128W, strain TEP1, stronger effect = lower value 1.03 | S. cerevisiae deletion strains, locus YNL183C, strain NPR1, stronger effect = lower value 0.955 | S. cerevisiae deletion strains, locus YNL209W, strain ssb2, stronger effect = lower value 0.994 | S. cerevisiae deletion strains, locus YNL233W, strain BNI4, stronger effect = lower value 1.01 | S. cerevisiae deletion strains, locus YNL248C, strain rpa49, stronger effect = lower value 1.01 | S. cerevisiae deletion strains, locus YNL250W, strain rad50, stronger effect = lower value 1.05 | S. cerevisiae deletion strains, locus YNL271C, strain bni1, stronger effect = lower value 1.01 | S. cerevisiae deletion strains, locus YNL298W, strain CLA4, stronger effect = lower value 1.03 | S. cerevisiae deletion strains, locus YNL307C, strain MCK1, stronger effect = lower value 1.02 | S. cerevisiae deletion strains, locus YNL322C, strain KRE1 (second series), stronger effect = lower value 0.979 | S. cerevisiae deletion strains, locus YNR049C, strain mso1, stronger effect = lower value 0.981 | S. cerevisiae deletion strains, locus YNR052C, strain pop2, stronger effect = lower value 1.02 | S. cerevisiae deletion strains, locus YOL006C, strain TOP1, stronger effect = lower value 1.01 | S. cerevisiae deletion strains, locus YOL012C, strain htz1 1.04 | S. cerevisiae deletion strains, locus YOL147C, strain pex11, stronger effect = lower value 1.02 | S. cerevisiae deletion strains, locus YOR001W, strain rrp6, stronger effect = lower value 1.01 | S. cerevisiae deletion strains, locus YOR061W, strain CKA2, stronger effect = lower value 1.01 | S. cerevisiae deletion strains, locus YOR069W, strain VPS5, stronger effect = lower value 1.01 | S. cerevisiae deletion strains, locus YOR070C, strain gyp1, stronger effect = lower value 1 | S. cerevisiae deletion strains, locus YOR080W, strain dia2, stronger effect = lower value 0.994 | S. cerevisiae deletion strains, locus YOR083W, strain WHI5, stronger effect = lower value 0.977 | S. cerevisiae deletion strains, locus YOR106W, strain vam3, stronger effect = lower value 1 | S. cerevisiae deletion strains, locus YOR136W, strain idh2, stronger effect = lower value 1.02 | S. cerevisiae deletion strains, locus YOR144C, strain elg1, stronger effect = lower value 1.02 | S. cerevisiae deletion strains, locus YOR184W, strain ser1, stronger effect = lower value 1.03 | S. cerevisiae deletion strains, locus YOR265W, strain rbl2, stronger effect = lower value 0.994 | S. cerevisiae deletion strains, locus YOR270C, strain vph1, stronger effect = lower value 1.02 | S. cerevisiae deletion strains, locus YOR290C, strain snf2, stronger effect = lower value 0.939 | S. cerevisiae deletion strains, locus YOR316C, strain cot1, stronger effect = lower value 1.01 | S. cerevisiae deletion strains, locus YPL051W, strain arl3, stronger effect = lower value 0.985 | S. cerevisiae deletion strains, locus YPL078C, strain atp4, stronger effect = lower value 0.979 | S. cerevisiae deletion strains, locus YPL106C, strain sse1, stronger effect = lower value 0.949 | S. cerevisiae deletion strains, locus YPL240C, strain hsp82, stronger effect = lower value 1 | S. cerevisiae deletion strains, locus YPL256C, strain CLN2, stronger effect = lower value 0.938 | S. cerevisiae deletion strains, locus YPR119W, strain clb2, stronger effect = lower value 1.02 | S. cerevisiae deletion strains, locus YPR141C, strain kar3, stronger effect = lower value 1.02 | S. cerevisiae deletion strains, locus YPR163C, strain tif3, stronger effect = lower value 1.01 | S. cerevisiae deletion strains, locus YPR167C, strain met16, stronger effect = lower value 1.02 | S. cerevisiae deletion strains, strain wtn01, stronger effect = lower value 1.05 | S. cerevisiae strains, strain wild type, stronger effect = lower value 1.02
